Molecules are shown by their SMILES. Counter-ions that a name gives are not always drawn. In all, about 2,800 compounds were measured (“cell viability relative to vehicle”: median about 0.98, lowest 2% from about 0.45 on). The sample as a whole holds a higher share of the lowest values than the screen did.

This assay deals with NCI-H2228 alectinib-DTP. The assay can be described thus: cell viability relative to vehicle (fraction of vehicle); NCI-H2228 is an ALK-positive lung cancer line and DTP means drug-tolerant persister; higher = less growth inhibition. The conditions noted are these: 100 nM; treatment time 6 days. In a few lines:
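Parental NCI-H2228 cells and drug-tolerant persister cells (made with 1000 nM of a targeted drug for 13 days) were seeded in 384-well plates. The next day, the 3114-agent TargetMol anti-cancer compound library was added at 100 nM, with DMSO as vehicle. After 6 days, ATP was read with the CellTiter-Glo 3D Cell Viability Assay. Each value is cell viability relative to vehicle-treated cells.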
`Cn1c(O)c(C2=c3ccccc3=NC2=O)c2ccccc21` [Methylisoindigotin] showed a cell viability of 0.85. The molecule `CC(C)=CCc1cc2c(cc1O)oc(=O)c1c3ccc(O)cc3oc21` [Psoralidin] yielded a cell viability of 1.15.

Molecule `COc1ccc(C[C@H](NC(=O)[C@H](C)NC(=O)CN2CCOCC2)C(=O)N[C@@H](Cc2ccccc2)C(=O)C2(C)CO2)cc1` (stereo in doubt) came in with a cell viability of 1.03. Turning to `CC(C)c1nc(CN(C)C(=O)N[C@@H](CCN2CCOCC2)C(=O)N[C@H](CC[C@H](Cc2ccccc2)NC(=O)OCc2cncs2)Cc2ccccc2)cs1` [Cobicistat], the cell viability is 1.02.

Turning to `CC(C)C[C@H](NC(=O)[C@H](CCc1ccccc1)NC(=O)CN1CCOCC1)C(=O)N[C@@H](Cc1ccccc1)C(=O)N[C@@H](CC(C)C)C(=O)[C@@]1(C)CO1` [Carfilzomib], the cell viability amounted to 0.116. For the molecule `N[C@@H](CSCCB(O)O)C(=O)O`, the cell viability turned out to be 0.835. Take `O=C(O)Cn1c2c(c3cc(F)ccc31)CN(C(=O)c1cccc3ccccc13)CC2` [Setipiprant]: the cell viability was 1.18. As to `CC(C)(C)c1ccc(C(=O)NC(=S)Nc2ccc(N)cc2)cc1` [Tenovin3], the cell viability worked out at 0.734. The result for `CCCCCCCCCCCCCC(=S)NCCCC[C@H](NC(=O)OCc1ccccc1)C(=O)Nc1ccccc1` [Thiomyristoyl] reads 1.11; that for `C/C=C1\NC(=O)[C@H]2CSSCC/C=C/[C@H](CC(=O)N[C@H](C(C)C)C(=O)N2)OC(=O)[C@H](C(C)C)NC1=O` [Romidepsin], 0.116.

In turn, `O=c1nc(N2CCN(CC3CCCCC3)CC2)sc2c([N+](=O)[O-])cc(C(F)(F)F)cc12` returned a cell viability of 0.985. The result for `CCC(Sc1nnc2c(n1)[nH]c1ccccc12)C(=O)N1c2ccccc2Sc2ccccc21` (stereo not given) [Inauhzin] reads 1.06; that for `CC[C@@]1(O)C(=O)OCc2c1cc1n(c2=O)Cc2cc3cc(O)ccc3nc2-1` [10-Hydroxycamptothecin], 0.304. The result for `CCc1c2c(nc3ccc(OC(=O)N4CCC(N5CCCCC5)CC4)cc13)-c1cc3c(c(=O)n1C2)COC(=O)[C@]3(O)CC` [Irinotecan hydrochloride trihydrate] reads 1.05; that for `CCc1c2c(nc3ccc(O)cc13)-c1cc3c(c(=O)n1C2)COC(=O)[C@]3(O)CC`, 0.263; that for `CC[C@@]1(O)C(=O)OCc2c1cc1n(c2=O)Cc2cc3c(CN(C)C)c(O)ccc3nc2-1` [Topotecan hydrochloride], 0.245. The result for `CCc1c2c(nc3ccc(OC(=O)N4CCC(N5CCCCC5)CC4)cc13)-c1cc3c(c(=O)n1C2)COC(=O)[C@]3(O)CC` [Irinotecan] reads 1.07; that for `CC[C@@]1(O)C(=O)OCc2c1cc1n(c2=O)Cc2cc3cc(O)ccc3nc2-1` [Hydroxy Camptothecine], 0.255; that for `COc1ccc(S(=O)(=O)NCc2ccc(C(=O)NCCc3ccc(Cl)cn3)cc2)cc1`, 1.14.

Molecule `CN1CCN(c2ccc(C(=O)Nc3cc(-c4cccc(NS(=O)(=O)c5ccccc5)c4)[nH]n3)cc2)CC1` came in with a cell viability of 0.98. Then `CC(C)Cc1ccc(-c2nc(-c3ccc(CN4CC(C(=O)O)C4)c(F)c3)no2)cc1` [S1p-receptor-agonist-1], with 1.03. Then `OC(CCN1CCCCC1)(c1ccccc1)C1CCCCC1` (racemic) [DL-trihexyphenidyl hydrochloride], with 0.964; and `CCCC[S+]([O-])c1sc2nc(-c3cccs3)cc(-c3ccccc3)c2c1N` (stereo not given), with 1. In turn, `Nc1c(S(=O)(=O)c2ccccc2)c2nc3ccccc3nc2n1-c1ccc(F)cc1` displayed a cell viability of 1.11. `Cc1cccc(C)c1N(CC(=O)Nc1ccc(-c2ncon2)cc1)C(=O)C1CCS(=O)(=O)CC1` [Amenamevir] gave a cell viability of 0.926. The result for `CC(C)=CC(=O)CCC(=O)N1CCN(Cc2cc3nc(-c4cccc5[nH]ncc45)nc(N4CCOCC4)c3s2)CC1` reads 0.892; that for `O=C1Nc2ccccc2/C1=C/c1ccc(F)cc1`, 1.04. Consider `N#Cc1c(-c2ccccc2)cc(-c2cc(Br)ccc2O)[nH]c1=O`, for which the cell viability was found to be 0.907. Then `CC/C(=C(/c1ccc(/C=C/C(=O)O)cc1)c1ccc2[nH]ncc2c1)c1ccc(F)cc1Cl`, with 1.07; and `CCOC(=O)c1c(C)[nH]c(C=C2C(=O)Nc3ccccc32)c1C` [VEGFR2 Kinase Inhibitor I], with 1.19; and `COc1c(O[C@@H]2O[C@H](CO)[C@@H](O)[C@H](O)[C@H]2O)cc2occ(-c3ccc(O)cc3)c(=O)c2c1O` [Tectoridin], with 1.03. Then `CN(C)Cc1ccc(S(=O)(=O)n2ccc(/C=C/C(=O)NO)c2)cc1` [Resminostat hydrochloride], with 1.15; and `Cc1[nH]c2ccccc2c1CCNCc1ccc(/C=C/C(=O)NO)cc1` [Panobinostat], with 0.22; and `Cc1[nH]c2ccccc2c1CCNC(=O)c1cccs1`, with 0.919. The result for `Cc1ccc(S(=O)(=O)Nc2cc(C(F)(F)F)ccc2C(=O)Nc2nc(-c3ccccc3)cs2)cc1` reads 0.852; that for `CCC(=O)O[C@]1(C(=O)CO)CC[C@H]2[C@@H]3CCC4=CC(=O)CC[C@]4(C)[C@H]3CC[C@@]21C` [17 alpha-propionate], 0.936; that for `NC[C@H]1OB(O)c2c(OCCCO)cccc21` [Epetraborole hydrochloride], 1.11.

On to `Cc1cc(O)c(-c2ccc(C(C)CN)cc2)c2c1[nH]c(=O)c1sccc12` (stereo not given), for which the cell viability stood at 0.15. `O=C1C[C@@H](c2ccccc2)Oc2cc(O)cc(O)c21` [Pinocembrin] registered a cell viability of 0.964.

On to `C[C@H](CCOc1cccc(CC(=O)O)c1)N(Cc1cccc(C(F)(F)F)c1Cl)CC(c1ccccc1)c1ccccc1`, for which the cell viability was 0.781. Then `C=C1CC[C@H]2C(=C)CC[C@H]3C(=C)C(=O)O[C@@H]3[C@@H]12` [Dehydrocostus Lactone], with 0.984; and `CC(C)=CCC[C@](C)(O)[C@H]1CC[C@]2(C)[C@@H]1[C@H](O)C[C@@H]1[C@@]3(C)CC[C@H](O)C(C)(C)[C@@H]3CC[C@]12C` [(20S)-Protopanaxadiol], with 0.908; and `Cc1c(-c2ccc(N3CCc4cccc(C(=O)Nc5nc6ccccc6s5)c4C3)nc2C(=O)O)cnn1CC12CC3CC(CC(C3)C1)C2`, with 0.806.

As to `CCn1cc(C(=O)O)c(=O)c2c(N)c(F)c(NC3CCCCC3)cc21`, the cell viability was found to be 1.1.

Molecule `O=C(NCc1ccc(S(=O)(=O)c2cc(F)cc(F)c2)cc1)c1ccc2nccn2c1` showed a cell viability of 0.34.

`Cc1ccc(S(=O)(=O)Cc2nc(-c3ccc(C(=O)NCc4cccnc4)cc3)oc2C)cc1` returned a cell viability of 0.955. Turning to `CC1(C)CC[C@]2(C(=O)O)CCC3=C([C@@H](CCl)C[C@@H]4[C@@]5(C)C[C@H](O)[C@H](O)[C@@](C)(C(=O)O)[C@@H]5CC[C@@]34C)[C@@H]2C1` [Senegenin], the cell viability is 0.889. Then `COCc1c(-c2ccc(NC(=O)Nc3cc(C(F)(F)F)ccc3F)c(F)c2)c2c(N)ncnn2c1CN1CCOCC1`, with 0.632; and `C[C@@H]1CC[C@@]2(NC1)O[C@H]1C[C@H]3[C@@H]4CC=C5C[C@@H](O[C@@H]6O[C@H](CO)[C@@H](O[C@@H]7O[C@@H](C)[C@H](O)[C@@H](O)[C@H]7O)[C@H](O)[C@H]6O[C@@H]6O[C@@H](C)[C@H](O)[C@@H](O)[C@H]6O)CC[C@]5(C)[C@H]4CC[C@]3(C)[C@H]1[C@@H]2C` [Solamargine], with 1.06. For the molecule `CNC(=O)c1cccc(-c2ccc3c(N4CCOC[C@@H]4C)nc(N4CCOC[C@@H]4C)nc3n2)c1` [Vistusertib], the cell viability was 0.594.

`COc1ccc(-c2ccc3c(N4CCOCC4)nc(N4C[C@@H](C)O[C@@H](C)C4)nc3n2)cc1CO`: the cell viability worked out at 0.765. Then `COc1ccc(-c2ccc3c(N4CCOC[C@@H]4C)nc(N4CCOC[C@@H]4C)nc3n2)cc1CO`, with 0.377; and `COc1ccc([C@@H]2OC[C@H]3[C@@H]2CO[C@@H]3c2ccc3c(c2)OCO3)cc1OC` [Fargesin], with 1.11; and `NCCNc1ccc(NCCN)c2c1C(=O)c1ccncc1C2=O` [Pixantrone dimaleate], with 0.661.

Molecule `O=C1c2c(O)ccc(O)c2C(=O)c2c(NCCNCCO)ccc(NCCNCCO)c21` [Mitoxantrone] showed a cell viability of 0.386. On to `O=C1c2cccc(O)c2C(=O)c2c(O)cccc21` [Antrapurol], for which the cell viability turned out to be 0.878. Turning to `CC(C)=CCc1c(O)ccc(C(=O)/C=C/c2ccc(O)cc2)c1O` [Isobacachalcone], the cell viability turned out to be 1.01. As to `Cc1ccc([N+](=O)[O-])cc1S(=O)(=O)N(C)/N=C/c1cnc2ccc(Br)cn12`, the cell viability stood at 0.172. The result for `Cc1ccc([N+](=O)[O-])cc1S(=O)(=O)N(C)/N=C/c1cnc2ccc(Br)cn12` [PIK-75  hydrochloride] reads 0.201; that for `CC(C)n1cnc2c(NCc3ccccc3)nc(NCCCO)nc21` [Bohemine], 0.951; that for `C=CCSC[C@H](N)C(=O)O` [S-allyl-L-cysteine], 1.06. The molecule `CC(C)=CC[C@H](O)C1=CC(=O)c2c(O)ccc(O)c2C1=O` [Alkannin] returned a cell viability of 0.957.

Regarding `CC1=C(C(=O)Nc2ccc3[nH]ncc3c2)C(c2ccc(F)c(C(=O)NCc3ccccn3)c2)NC(=O)N1` (stereo not given), the cell viability was determined as 1. As to `CO[C@@H](C)Cn1c(=O)n(C)c2cnc3ccc(-c4cncc(C(C)(C)O)c4)cc3c21`, the cell viability is 0.513. Take `CC(C)(C#N)c1ccc(N2C(=O)OCc3cnc4ccc(-c5cnc6ccccc6c5)cc4c32)cc1`: the cell viability was determined as 0.925. Then `Cn1c(=O)n(-c2ccc(C(C)(C)C#N)cc2)c2c3cc(-c4cnc5ccccc5c4)ccc3ncc21` [Dactolisib], with 0.435; and `O[C@@H]1[C@@H](O)[C@@H](OC/C=C/c2ccccc2)O[C@H](CO[C@@H]2OC[C@H](O)[C@H](O)[C@H]2O)[C@H]1O` [Rosavin], with 0.944; and `C[C@@H]1CC(=O)Nc2cccc(-c3ccc4c(c3)c(-c3cnn(C)c3)nn4C)c2N1`, with 1.01.

Molecule `O=C(Nc1nc(-c2ccc(O)c(O)c2)c(-c2ccccc2)s1)c1ccc(O)c(O)c1` came in with a cell viability of 1.03.

`COc1ncc(-c2ccc3nccc(-c4ccnnc4)c3c2)cc1NS(=O)(=O)c1ccc(F)cc1F` [Omipalisib] came in with a cell viability of 0.261. The result for `CS(=O)(=O)Nc1cc(-c2ccc3ncnc(Nc4ccc(F)c(Cl)c4)c3c2)cnc1Cl` reads 0.997. The result for `CCCS(=O)(=O)Nc1ccc(F)c(C(=O)c2c[nH]c3ncc(-c4ccc(Cl)cc4)cc23)c1F` [Vemurafenib] reads 1.12; that for `Nc1ccccc1C(=O)C[C@H](N)C(=O)O` [L-Kynurenine], 0.987; that for `N#CCC(C1CCCC1)n1cc(-c2ncnc3[nH]ccc23)cn1` (stereo not given), 1.16. The result for `CN1CCN(c2cc(-c3ccccc3)nc(N)n2)CC1` reads 1.09; that for `COC(=O)c1ccc([C@H]2c3[nH]c4ccccc4c3C[C@H](C(=O)OC)N2C(=O)CCl)cc1`, 0.0417; that for `COC(=O)[C@@H]1[C@H]2C[C@H]3c4[nH]c5ccccc5c4CCN3C[C@@H]2CC[C@@H]1O` [Yohimbine hydrochloride], 1.22. `CN1CC(=O)N2[C@H](c3ccc4c(c3)OCO4)c3[nH]c4ccccc4c3C[C@@H]2C1=O` [Tadalafil] registered a cell viability of 0.916. Then `CCCNC(=O)c1cn2ncnc(Nc3cc(C(=O)NC4CC4)ccc3C)c2c1C`, with 1.03; and `COc1ccc(-c2ccccc2)cc1NS(=O)(=O)c1cc(Cl)cc(Cl)c1O`, with 0.883.

Source of the values: the supplement of paper PMC10600219.
